Screening data from PubChem.
Hits are enriched below; roughly 3.6% of the tested compounds scored in any of these assays.
PI5P4K alpha inh: qHTS for Inhibitors of phosphatidylinositol 5-phosphate 4-kinase (PI5P4K) | max response, % | 330,000 compounds, 1.2% hits | PI5P4Kalpha enzyme, ADP-Glo luminescence, 60 min; active compounds read low | Phosphatidylinositol 5-phosphate 4-kinase type-2 alpha (Homo sapiens), P48426; active = max response of -50% or lower; inconclusive = between -30% and -50%; inactive = -30% or higher; also: value at the top dose of about 77 µM; % is scaled to controls: 0 for no effect and ±100 for the full control effect
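ADP-Glo luminescence end-point after a 60 min room-temperature kinase reaction. PI5P4Kalpha and substrate in HEPES pH 7.4 buffer with EGTA, 0.1% CHAPS and 5% DMSO; ATP at 5 microM final.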
GCN5L2 inh: qHTS Assay for Inhibitors of GCN5L2; Histone acetyltransferase KAT2A (Homo sapiens), Q92830; GCN5L2 HAT assay, ThioGlo1 CoA-SH fluorescence; Potency, µM (series often up to 58.9 µM), for inactives: at the highest dose activity change, negative = inhibition, usual class: inhibitors; 390,000 compounds, 0.21% hits; AID 504327, 2011; also: potency is read from the fitted curve at half-maximal effect; % is scaled to controls: 0 for no effect and ±100 for the full control effect
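ThioGlo1-coupled HAT assay: 20nM GCN5L2, 70uM acetyl-CoA, 75uM H3(1-25) peptide, pH 7.5. Fluorescence read at 340/540nm at start and after 20 min at room temperature.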
Rango dissoc inh: qHTS Assay for Inhibitors of RanGTP induced Rango (Ran-regulated importin-beta cargo) - Importin beta complex dissociation; Biochemical FRET Rango-importin beta, RanGTP-induced dissociation; AID 540253, 2011; Potency, µM (highest dose often 46.1 µM), for the others: at the top dose activity change, negative = inhibition; 340,000 compounds, 0.071% hits; Snurportin-1 (Homo sapiens) + GTP-binding nuclear protein Ran (Homo sapiens) + Importin …; calls by dose curve; also: potency is read from the fitted curve at half-maximal effect; % of control where 0% means no effect; nearly all actives have a fitted effect of over 45% in size
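Recombinant Rango FRET biosensor (EYFP–snurportin 1 IBB–cerulean CFP10) at 0.1 uM premixed with 0.25 uM importin beta in PBS, 1 mM DTT, 0.02% Tween-20, 0.1% BSA. Compound added 5 min; RanGTP-RCC1 (0.6 uM Ran, 2 mM GTP, 0.2 uM RCC1) then triggers release, read at 45 min.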
VDR inhibitor: Inhibitors of the vitamin D receptor (VDR): qHTS; Vitamin D3 receptor (Homo sapiens), P11473; VDR-SRC2-3 peptide fluorescence polarization, 2 h; Potency, µM, for the others: max response, negative = inhibition, most hits filed as inhibitors; 400,000 compounds, 0.93% hits; also: potency is read from the fitted curve at half-maximal effect; % is scaled to controls: 0 for no effect and ±100 for the full control effect
Target sequence (P11473 whole entry, looked up): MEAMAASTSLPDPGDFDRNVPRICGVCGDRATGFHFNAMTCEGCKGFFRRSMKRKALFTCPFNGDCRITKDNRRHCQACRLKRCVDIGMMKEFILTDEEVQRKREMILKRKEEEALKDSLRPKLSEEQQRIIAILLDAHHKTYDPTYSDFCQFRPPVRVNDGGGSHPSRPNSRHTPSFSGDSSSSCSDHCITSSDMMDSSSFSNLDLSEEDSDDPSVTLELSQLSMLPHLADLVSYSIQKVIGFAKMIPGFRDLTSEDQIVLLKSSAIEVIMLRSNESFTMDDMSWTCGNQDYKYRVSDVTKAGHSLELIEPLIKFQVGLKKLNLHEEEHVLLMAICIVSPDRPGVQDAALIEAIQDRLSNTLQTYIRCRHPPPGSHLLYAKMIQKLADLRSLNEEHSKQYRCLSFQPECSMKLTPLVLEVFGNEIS
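Compounds are added to VDR with labelled SRC2-3 coactivator peptide and held 2 h at room temperature. Inhibition of the VDR–peptide interaction is then read as a change in fluorescence polarization.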
Rango-impB inh: qHTS Assay for Inhibitors of Rango (Ran-regulated importin-beta cargo) - Importin beta complex formation | Importin subunit beta-1 (Homo sapiens), Q14974 | Rango CFP/YFP FRET sensor + importin beta, 45 min | Potency, µM (doses to about 92.2 µM), inactives show top-dose inhibition of complex formation | 340,000 compounds, 0.031% hits | AID 540263, 2011; calls by dose curve;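 also: potency is read from the fitted curve at half-maximal effect; 0% = DMSO wells and 100% = buffer wells lacking importin beta; nearly all actives have a fitted effect of over 15% in size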
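FRET biosensor (snurportin 1 IBB flanked by EYFP and cerulean), 50 nM, with compound 5 min, then 0.125 microM importin beta in PBS, 1 mM DTT, 0.02% Tween-20, 0.1% BSA. CFP/YFP ratio read after 45 min at room temperature; pre-read flags interference.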
PLK1 PBD inh: qHTS for Inhibitors of PLK1-PDB (polo-like kinase 1 - polo-box domain): Primary Screen. Serine/threonine-protein kinase PLK1 (Homo sapiens), P53350. Plk1 PBD binding of FITC phosphopeptide, fluorescence polarization. Potency, µM, without a hit: max response, negative = inhibition, usual class: inhibitors. 360,000 compounds, 2.8% hits. AID 720504, 2013; also: potency is read from the fitted curve at half-maximal effect; series mostly up to about 57 µM; % is scaled to controls: 0 for no effect and ±100 for the full control effect; nearly all actives have a fitted effect of over 65% in size
An asterisk follows results filed as active; ? = inconclusive; · = no result shown. Unless noted, calls follow the shape of the dose curve; as a rule, active = well fitted curve in the direction sought with a large enough effect; inconclusive = small, poorly fitted or top-dose-only effect, or another doubt; inactive = no such curve, though single readings can be large; an effect the other way counts as inactive or inconclusive.

SMILES	PI5P4K alpha inh	GCN5L2 inh	Rango dissoc inh	VDR inhibitor	Rango-impB inh	PLK1 PBD inh
O=C(CN1C(=O)c2ccccc2Sc2ncccc21)Nc1cccc(C(F)(F)F)c1	·	-2%	·	-1%	·	·
O=C(CSc1ccccc1)N1CCN(S(=O)(=O)c2ccccc2)CC1	-6	-7%	-6%	-29%	-1%	12µM*
CC(=O)Nc1ccc(SC[C@H](CC(C)C)N2CCN(CCc3ccccc3)CCC2=O)cc1	0	1%	4%	3%	1%	19µM*
O=C(CCC1CCCCC1)Nc1ccccc1-c1ccccc1	-2	3.2µM*	-1%	10%	-2%	-5%
Cc1ccc2c(c1)cc(CN(Cc1ccco1)C(=O)COc1ccccc1)c1nnnn12	-11	-5%	7%	-9%	-3%	24µM*
CCOC(=O)N/N=C\c1ccc(OC(=O)c2ccco2)cc1	0	-2%	-3%	-7%	2%	?
O=C1NC(=S)S/C1=C\c1cccc([N+](=O)[O-])c1	-65*	·	-10%	?	3%	-30%
COc1ccc(C(=S)N2CCN(c3ccccc3Cl)CC2)cc1OC	-8	-12%	-8%	?	-1%	9.5µM*
CCNc1ccc(Br)cc(C(=O)/C=C/c2ccc(Cl)cc2)c1=O	?	-9%	-15%	?	?	?
Cc1ccc(NC(=O)CN2C(=O)CSc3ccc(S(=O)(=O)N(C)C)cc32)cc1C	·	-3%	·	-1%	·	·
CC(C)(C)C1CCc2c(C(=O)NNC(=O)/C=C/C(=O)O)csc2C1 (stereo unspecified)	-69*	-3%	-13%	-18%	5%	-13%
O=C1NC(=O)/C(=C/c2ccc(-c3cccc([N+](=O)[O-])c3)o2)S1	-51*	-14%	1%	-2%	0%	?
COc1ccc(OC)c(NC(=O)Cn2cnc3sc(C)c(S(=O)(=O)N4CCN(c5ccccc5OC)CC4)c3c2=O)c1	·	-8%	·	-24%	·	·
COc1ccc(C(=O)CCN2CCc3cc(OC)c(OC)cc3C2)cc1	-1	-1%	0%	?	-1%	27µM*
O=C(N/N=C/c1ccc(OC(=O)c2ccccc2)c([N+](=O)[O-])c1)c1ccc(O)cc1	-79*	-13%	3%	7%	7%	?
O=C(Oc1ccccc1F)c1nc(SCc2ccc(F)cc2)ncc1Cl	·	-4%	·	6%	·	·
Nc1cc(Nc2ccc(Br)cc2)nc(N)n1	1	-9%	?	45µM*	?	-18%
Cc1[nH]n(-c2ccccc2)c(=O)c1-c1cccc(Cl)c1	-1	40%	-9%	7%	3%	-2%
COc1ccc(-c2c3c([nH]c(=S)c2C#N)CCC3)cc1	-70*	?	-29%	?	?	7.5µM*
CN(C)CCCn1c(=S)[nH]c2sc3c(c2c1=O)CCCC3	?	1%	-10%	?	-1%	19µM*
N#Cc1c(-c2ccco2)c2c([nH]c1=S)CCCC2	-78*	?	-3%	-10%	-1%	12µM*
O=c1c(Br)ccc(Br)cc1Br	-6	·	-24%	10µM*	-5%	0.53µM*
COc1cc(-c2nn3c(-c4cc(-c5ccccc5)n[nH]4)nnc3s2)cc(OC)c1OC	·	·	·	-13%	·	·
CCCCOc1ccc(OC(=O)c2sc3ncn(Cc4cccc(F)c4)c(=O)c3c2C)cc1	·	-1%	·	11%	·	·
CC(=O)N1c2ccc(S(=O)(=O)N3CCC(C(=O)Nc4cccc(C(F)(F)F)c4)CC3)cc2CC1C (stereo unspecified)	4	-8%	-9%	-19%	-1%	27µM*
SMILES	PI5P4K alpha inh	GCN5L2 inh	Rango dissoc inh	VDR inhibitor	Rango-impB inh	PLK1 PBD inh
O=C(NC(=S)Nn1cnnc1)c1ccccc1Br	-14	-17%	-16%	?	2%	30µM*
CCC(C)C(NC(=O)OC(C)(C)C)C(=O)NC1COC2CC(n3ccc(NC(C)=O)nc3=O)OC12 (stereo unspecified)	·	·	·	-7%	·	·
Cc1nc2ccc(S(=O)(=O)NC(C(=O)N3CCCC3)C(C)C)cc2s1 (stereo unspecified)	-5	0%	12%	-30%	0%	30µM*
COc1ccc(C2c3c(n(C)c4ccccc34)C(=O)N2CC(=O)Nc2cccc(Cl)c2)cc1 (stereo unspecified)	·	-12%	·	0%	·	·
Cc1ccc(NS(=O)(=O)c2cc(NC(=O)c3ccc4c(c3)NC(=O)CS4)ccc2Cl)c(C)c1	?	-11%	?	-23%	0%	6µM*
CC(=O)N(C1=C(N)C(=O)c2ccccc2C1=O)C(C)C	1	-2%	20%	4%	2%	-9%
Cc1ccc(-c2ccccc2NC(=O)CCl)o1	6	-8%	-13%	-7%	4%	-9%
COc1cc(/C=C2/C(=N)N3N=C(C(C)C)SC3=NC2=O)ccc1OS(=O)(=O)c1ccccc1	?	-18%	-7%	56µM*	?	38µM*
COc1ccc(-c2nc3ccc(C4=C(C)CC(=O)NN4)cc3[nH]2)cc1	·	·	·	-8%	·	·
CNC(=S)N=Nc1c(O)[nH]c2ccccc12	1	-4%	-9%	-28%	-3%	-9%
Cc1ccc(CN2C(=O)CCC2C(=O)NCCc2ccccc2)cc1 (stereo unspecified)	-5	29%	-3%	27%	-1%	8%
O=C1/C(=C\c2ccc(O)c(O)c2)C(c2ccccc2)=NN1c1ccccc1	-75*	1%	-15%	-24%	0%	15µM*
C[C@H](NC(=O)OC(C)(C)C)c1nnc(SCC(=O)c2ccc(Cl)cc2)o1	0	-5%	-1%	13%	-7%	-16%
COc1cc(CN2CCCC(CO)(Cc3cccc(Cl)c3)C2)cc2c1OCO2 (stereo unspecified)	2	-5%	6%	?	-3%	21µM*
O=C(CN1C(=O)COc2ccc(S(=O)(=O)Nc3ccccc3)cc21)NCc1ccccc1Cl	·	0%	·	6%	·	·
Cc1nn(-c2ccccc2)c(OC(=O)c2ccc(Br)cc2)c1S(=O)(=O)c1ccccc1	·	17%	·	-17%	·	·
O=c1c(-c2ccccc2)c[nH]n1-c1cccc([N+](=O)[O-])c1	-5	-4%	-10%	16%	3%	-10%
COc1cccc(Nc2ccccc2C(=O)O)c1	-27	1%	-28%	2%	-3%	-11%
O=C(NNC(=O)c1sccc1-n1cccc1)c1ccc(F)cc1	2	-7%	3%	-14%	0%	-17%
CSc1ccc(C2C(C#N)=C(N)N(c3ccccc3)C3=C2C(=O)CCC3)cc1 (stereo unspecified)	-11	-2%	?	1%	-1%	0%
